LEDGF integ inh – blocks HIV-1 LEDGF/p75-dependent DNA integration. TR-FRET IN-LEDGF/p75 DNA integration, Eu/Cy5. actives 0.64% (n = 370,000). inhibition, % at 3.7 µM;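 active means inhibition above the screen-wide mean plus 3 SD, cut at about 13% in these data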;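 further: signal is the Cy5 over europium emission ratio at 671 and 618 nm; 0% = plate median of compound wells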
MBD2 inh – blocks human MBD2 binding to methylated DNA; Q9UBB5; TR-FRET, MBD2 binding to methylated oligonucleotide; inhibition, % at 4.4 µM; actives 0.31% (n = 370,000); in the data active means inhibition above about 13%
UHRF1 binding – human UHRF1 methylated DNA binding inhibitors; Q96T88; UHRF1 binding to methylated oligo, TR-FRET; inhibition, % at 4.4 µM; actives 0.75% (n = 370,000); in the data active means inhibition above about 21%;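 further: UHRF1 SRA domain binding a hemimethylated CpG hairpin DNA probe; 0% = median of test compound wells and 100% = reference inhibitor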
PLC-gamma1 inh – inhibitors of human phospholipase C gamma1. inhibition, % at 12.2 µM. P19174. actives 0.84% (n = 370,000). purified PLC-gamma1, fluorogenic substrate, fluorescence
Target sequence (P19174 whole entry, looked up): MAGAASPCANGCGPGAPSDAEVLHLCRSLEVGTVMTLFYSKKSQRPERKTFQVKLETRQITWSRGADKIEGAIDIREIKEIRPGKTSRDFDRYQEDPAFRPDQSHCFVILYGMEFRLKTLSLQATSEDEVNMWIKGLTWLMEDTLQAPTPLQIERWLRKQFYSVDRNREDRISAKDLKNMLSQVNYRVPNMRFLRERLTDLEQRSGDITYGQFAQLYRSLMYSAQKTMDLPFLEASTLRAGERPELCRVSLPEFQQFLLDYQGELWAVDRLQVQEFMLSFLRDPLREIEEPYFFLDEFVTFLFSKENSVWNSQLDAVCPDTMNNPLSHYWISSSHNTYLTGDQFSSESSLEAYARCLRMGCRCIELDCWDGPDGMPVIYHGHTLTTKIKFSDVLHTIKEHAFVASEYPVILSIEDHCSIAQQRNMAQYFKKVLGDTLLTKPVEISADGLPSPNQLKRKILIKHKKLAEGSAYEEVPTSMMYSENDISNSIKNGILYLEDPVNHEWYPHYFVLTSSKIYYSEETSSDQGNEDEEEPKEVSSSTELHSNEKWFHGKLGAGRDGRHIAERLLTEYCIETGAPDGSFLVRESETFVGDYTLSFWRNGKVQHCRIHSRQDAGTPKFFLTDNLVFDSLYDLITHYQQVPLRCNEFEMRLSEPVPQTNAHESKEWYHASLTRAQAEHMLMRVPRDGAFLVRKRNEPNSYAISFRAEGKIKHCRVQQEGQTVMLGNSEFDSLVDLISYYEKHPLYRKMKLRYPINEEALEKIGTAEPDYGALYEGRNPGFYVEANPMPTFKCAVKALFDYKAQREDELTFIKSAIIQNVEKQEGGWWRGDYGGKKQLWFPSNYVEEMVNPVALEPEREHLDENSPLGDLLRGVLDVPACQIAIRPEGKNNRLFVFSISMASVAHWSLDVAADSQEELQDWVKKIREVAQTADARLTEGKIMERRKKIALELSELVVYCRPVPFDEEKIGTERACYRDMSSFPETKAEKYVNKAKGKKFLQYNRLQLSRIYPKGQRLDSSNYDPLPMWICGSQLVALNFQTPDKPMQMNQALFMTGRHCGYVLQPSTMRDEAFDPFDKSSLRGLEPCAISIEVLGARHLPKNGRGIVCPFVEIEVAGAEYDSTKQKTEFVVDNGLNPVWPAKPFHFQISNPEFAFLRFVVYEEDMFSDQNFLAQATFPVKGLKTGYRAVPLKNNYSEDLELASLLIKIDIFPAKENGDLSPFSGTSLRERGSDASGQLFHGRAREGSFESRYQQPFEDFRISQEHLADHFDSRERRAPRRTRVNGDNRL
PLCb3 inh – PLC-beta3 (human) inhibition, primary screen. Q01970. Purified PLC-beta3, fluorogenic substrate, fluorescence. inhibition, % at 12.2 µM. actives 0.18% (n = 370,000). AID 720704; in the data active means inhibition above about 11%;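 further: 0% = median of compound wells on plate and 100% = full blocker control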
PLCgamma1 ctr – inhibits human PLC-gamma1 in PLC-beta3 counter-screen; AID 743258; actives 3.1% (n = 3,300); purified PLC-gamma1, fluorogenic substrate, fluorescence; shares compounds with PLC-gamma1 inh; inhibition, % at 12.3 µM
PLCbeta3 conf – confirmation of human PLC-beta3 inhibitors | shares compounds with PLC-gamma1 inh | purified PLC-beta3, fluorogenic substrate fluorescence | inhibition, % at 12.3 µM | actives 1% (n = 3,300) | AID 743261; in the data active means inhibition above about 11%
The depositor's hits bear a star; / = no result shown. An excerpt weighted towards active compounds, which were near 2.3% of everything screened. Unless noted, no stated cut-off is given here; in the data, active means inhibition above about 9.5%; inactive means the rest.

SMILES | LEDGF integ inh | MBD2 inh | UHRF1 binding | PLC-gamma1 inh | PLCb3 inh | PLCgamma1 ctr | PLCbeta3 conf
O=C(Cn1cncn1)N/N=C/c1ccc(Cl)cc1 | -3 | 2 | 1 | 3 | 0 | / | /
O=C(Cc1cccs1)N1CCC(c2nc3c(nnn3Cc3ccccc3)c(=O)[nH]2)CC1 | -7 | 1 | 3 | 10* | 12* | 7 | 12*
COC(=O)C1=C(C)N(Cc2ccccc2)C(=S)NC1c1ccc(Br)cc1 (configuration not stated) | -2 | 7 | 0 | 9.7* | 4 | -1 | 0
COC(=O)c1ccc(NC(=O)CN2CCN(c3ccccn3)CC2)cc1 | 4 | -5 | 1 | 9.9* | -87 | -4 | -3
CC(=O)c1cccc(NC(=O)C2C3C=CC(C3=C(c3ccccc3)c3ccccc3)C2C(=O)O)c1 (configuration not stated) | 7 | -8 | 2 | 10* | -13 | -8 | -12
CCN(CC)c1nc(N)c([N+](=O)[O-])c(NCCO)n1 | 4 | -1 | 6 | 10* | 8 | -1 | 5
CCCOc1ccc(C2C(=O)N(C3CCCCCC3)CC(=O)N2Cc2ccco2)cc1OC (configuration not stated) | 4 | -1 | 0 | 4 | 6 | / | /
CC(C)C(OC(=O)c1cc2c(s1)CCCCC2)C(=O)NC(N)=O (configuration not stated) | -3 | 3 | 5 | 18* | 3 | -4 | -3
CCOC(=O)[C@H](Cc1ccccc1)NC(=O)[C@H]1C[C@@]2(N3CCCCC3)c3ccccc3N(C(=O)OC(C)(C)C)[C@H]2N1C(=O)OC(C)(C)C | -2 | -1 | -1 | 3 | 6 | / | /
Nc1nc(SCC(=O)Nc2ccccc2Oc2ccccc2)n[nH]1 | 0 | -2 | 4 | 8 | 12* | -6 | -5
COc1ccc(OCc2nn3c(-c4ccco4)nnc3s2)cc1 | 1 | -6 | -1 | 1 | -1 | / | /
O=C(O)CCC(=O)CCC(=O)c1ccc(Cl)cc1 | 1 | -1 | 3 | 11* | 1 | -5 | -1
Cc1ccc(NC(=O)c2nn(C34CC5CC(CC(C5)C3)C4)cc2[N+](=O)[O-])cc1 | 2 | 1 | -2 | 12* | 14* | 7 | 11*
CC1CCN(c2ccc(/C=N/n3nnnc3N)cc2[N+](=O)[O-])CC1 | 3 | -5 | -3 | 1 | 2 | / | /
Clc1cccc(Cl)c1OCCCCN1CCCCC1 | -3 | -4 | -1 | 12* | -3 | 2 | 0
O=c1c2ccccc2n(Cc2ccccc2)n1[C@@H](Cc1ccccc1)Cn1cc(-c2ccc(-c3ccccc3)cc2)nn1 | -1 | -2 | 1 | -1 | 0 | / | /
O=C(Nc1ccc(Br)cc1)C1CCCN1S(=O)(=O)c1cccs1 (configuration not stated) | 5 | 2 | 1 | 9.8* | 2 | -6 | -4
COCCCNC(=O)C[C@@H]1C[C@@]2(C(=O)OC)CCCCC=C2N(Cc2cccc3ccccc23)C1=O | -1 | -6 | 1 | 2 | 3 | / | /
Nn1c(SCC(=O)NC2CCCCC2)nnc1-c1cc(-c2ccc(Cl)cc2)n[nH]1 | -3 | 3 | -6 | 1 | 0 | / | /
CCOC(=O)C(C)c1c(C)[nH]c(=S)[nH]c1=O (configuration not stated) | 1 | 3 | 6 | 11* | 9 | -3 | -7
O=C(NNS(=O)(=O)c1ccc(Cl)cc1)c1ccc(S(=O)(=O)N2CCCCC2)cc1 | 4 | 3 | 4 | 5 | 11* | -4 | -6
COCCCN1C(=O)[C@H](CC(=O)NCc2ccc(C)o2)[C@]2(C(=O)OC)CCCCC=C12 | 7 | 3 | -1 | -2 | -1 | / | /
N#CCNC(=O)C1c2ccccc2Oc2ccccc21 | 5 | -3 | 3 | 13* | 0 | -3 | 1
Cc1ccc(CCNC(=O)CS(=O)Cc2nc(-c3ccccc3Cl)oc2C)cc1 (configuration not stated) | 0 | -6 | 5 | 9.7* | -3 | -6 | -4
Cc1ccccc1C(=O)NCCCc1ccccc1 | -4 | 0 | 5 | 11* | 3 | 0 | -2
CCOC(=O)[C@@]12CN(C(=O)OC(C)(C)C)CC=C1N(Cc1ccc(OC)cc1)C(=O)[C@H]2CC(=O)N1CCCCC1 | -2 | -2 | -1 | -2 | 0 | / | /
CCOC(=O)C1CCCCN1C(=O)[C@@H]1CC=C[C@@H]2CCN(c3ccccc3)C(=O)[C@@H]21 (some centres not stated) | -2 | 4 | -2 | -3 | -2 | / | /
